Laboratory results reported in PubChem BioAssay AID1851 (National Center for Advancing Translational Sciences (NCATS), 2009).
Hit rate of the full screen: of about 16,000 compounds, about 5,700 (36%) were called active. Not shown: some 24% with an inconclusive outcome. Some of the results follow. Unmarked numbers belong to inactive results. Calls follow the shape of the dose curve; as a rule, active = well fitted curve in the direction sought with a large enough effect; inconclusive = small, poorly fitted or top-dose-only effect, or effect the other way; inactive = no such curve, though single readings can be large or run the other way.

molecular target: Cytochrome P450 1A2 (Homo sapiens) (UniProt P05177); assay: Cytochrome panel assay with activity outcomes; conditions: recombinant CYP, pro-luciferin dealkylation, luminescence, p450-cyp1a2; series mostly up to 57.1 µM; activity, negative = inhibition: at the top concentration
% is scaled to controls: 0 for no effect and ±100 for the full control effect.

Sequence of Cytochrome P450 1A2 (Homo sapiens) (P05177 whole entry, looked up): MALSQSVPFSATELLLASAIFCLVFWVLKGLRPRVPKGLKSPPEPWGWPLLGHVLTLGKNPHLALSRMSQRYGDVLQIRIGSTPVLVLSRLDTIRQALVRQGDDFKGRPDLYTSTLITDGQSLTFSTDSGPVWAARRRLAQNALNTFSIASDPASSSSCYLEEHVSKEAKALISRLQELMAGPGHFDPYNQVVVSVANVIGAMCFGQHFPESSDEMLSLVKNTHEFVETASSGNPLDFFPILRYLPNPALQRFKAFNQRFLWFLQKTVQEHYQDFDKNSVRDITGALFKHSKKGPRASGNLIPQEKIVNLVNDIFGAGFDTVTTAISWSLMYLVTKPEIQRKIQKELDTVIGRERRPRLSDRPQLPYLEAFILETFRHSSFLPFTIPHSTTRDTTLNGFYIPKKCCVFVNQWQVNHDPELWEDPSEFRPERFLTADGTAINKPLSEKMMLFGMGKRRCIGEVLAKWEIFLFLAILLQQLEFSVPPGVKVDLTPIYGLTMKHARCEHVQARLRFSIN

**Q.** For `O=C1[C@H]2O[C@@H]2[C@@H](O)[C@H]2[C@H]1CCn1c(=O)n(Cc3cc4c(cc3Cl)OCO4)c(=O)n12`, which activity, negative = inhibition is on record?
**A.** -4.53% [at 11.4 µM]

**Q.** For `CS(=O)(=O)c1ccccc1-c1nc(-c2cc(C(F)(F)F)cc(C(F)(F)F)c2)no1`, which “activity, negative = inhibition” value is on record?
**A.** -28.2%

**Q.** With `Cc1ccc2c(c1)N(CC(=O)NCc1cccs1)C(=O)C(C)O2` (stereo not given) as the molecule, how does the AC50 read?
**A.** 5.01 µM (active)

**Q.** With `CN(Cc1cc(C(C)(C)C)cc(Br)c1O)Cc1cc(C(C)(C)C)cc(Br)c1O` as the molecule, how does the AC50 read?
**A.** 3.16 µM (active)

**Q.** For `CCc1n[nH]c(=S)n1/N=C/c1ccc2c(c1)OCO2`, which AC50 is on record?
**A.** 2.24 µM (active)

**Q.** How did the AC50 turn out when `COc1ccc(-n2c(=O)c(CCc3ccccc3)nc3cnc(N4CCN(C)CC4)nc32)cc1` was run?
**A.** inactive

**Q.** For `CCN1C(=O)C=CC1=O`, which “activity, negative = inhibition” value is on record?
**A.** -11.1%

**Q.** For `COCc1nnc(NC(=O)c2ccc(S(=O)(=O)N3CCCCCC3)cc2)o1`, which “activity, negative = inhibition” value is on record?
**A.** -9.54%

**Q.** For `NCCNc1ncnc2ccc(Cl)cc12`, which AC50 is on record?
**A.** 1 µM (active)

**Q.** How did the AC50 turn out when `CCc1cc2c(NCc3ccco3)ncnc2s1` was run?
**A.** 2.51 µM (active)

**Q.** `O=C(Nc1cccc(F)c1)Nc1ccccn1` was tested. Which AC50 did it give?
**A.** 2 µM (active)

**Q.** For `CC(C)Sc1cc(N2CCOCC2)nc(-c2ccc(Cl)cc2)n1`, which AC50 is on record?
**A.** 5.62 µM (active)

**Q.** For `CN(C)c1nccc(N(Cc2ccccc2)Cc2ccccc2)c1C#N`, which AC50 is on record?
**A.** 11.2 µM (active)

**Q.** For `CCOc1ccc(/C=C/C2=Cc3c(sc(NC(=O)CSc4n[nH]c(N)n4)c3C#N)C(C)(C)C2)cc1`, which “activity, negative = inhibition” value is on record?
**A.** -14.8%

**Q.** `O=C(O)/C(=C\c1ccccc1)Cc1ccccc1` was tested. Which “activity, negative = inhibition” value did it give?
**A.** -18.4% [at 11.4 µM]

**Q.** With `NC(=O)C1(N2CCCCC2)CCN(C(=O)c2ccc(-n3cnnn3)cc2)CC1` as the molecule, how does the “activity, negative = inhibition” value read?
**A.** -6.42%

**Q.** How did the “activity, negative = inhibition” value turn out when `C=CCSc1nnc(NC(=O)COc2ccc3ccccc3c2)s1` was run?
**A.** -21.5%

**Q.** `C[C@@H]1O[C@@H](O)[C@@H](O)[C@H](O)[C@H]1O` was tested. Which activity, negative = inhibition did it give?
**A.** -2.48% [at 11.4 µM]

**Q.** For `Nc1nc(Br)c2c(F)cccc2c1-c1ccc(Cl)cc1`, which AC50 is on record?
**A.** 3.55 µM (active)

**Q.** For `COC(=O)[C@@]1(Cc2ccc(F)cc2)[C@H]2c3cc(C(=O)N(C)C)n(Cc4ccc(C(F)(F)F)nc4)c3C[C@H]2CN1C(=O)c1ccccc1`, which AC50 is on record?
**A.** inactive

**Q.** How did the activity, negative = inhibition turn out when `O=C1C2=CC[C@H]3C(=O)N(c4cccc(Oc5ccccc5)c4)C(=O)[C@@H]3[C@@H]2[C@H](O)[C@@H]2O[C@H]12` was run?
**A.** -1.58% [at 11.4 µM]

**Q.** With `C[N+](C)(N)Cc1csc(-c2ccc(Cl)cc2)n1` as the molecule, how does the activity, negative = inhibition read?
**A.** -4.22% [at 2.29 µM]

**Q.** With `CC(=O)OC[C@H]1O[C@@H](O/N=C(\C)CCC(=O)OC[C@@H]2O[C@H](C#Cc3ccccc3)C=C[C@@H]2Oc2ccc(C)cc2)[C@H](OC(C)=O)[C@@H](OC(C)=O)[C@H]1OC(C)=O` as the molecule, how does the “activity, negative = inhibition” value read?
**A.** -5.25% [at 11.4 µM]

**Q.** Which AC50 does the source give for `N#Cc1ccc(-c2ccc(F)cc2)nc1Oc1ccc(Cl)c(Cl)c1` here?
**A.** 1 µM (active)

**Q.** How did the AC50 turn out when `Cc1ccccc1-c1cncnc1Nc1ccc(F)cc1` was run?
**A.** 10 µM (active)

**Q.** With `CN(C)C(=O)c1ccc(-c2nccc(N(C)Cc3ccco3)n2)cc1` as the molecule, how does the AC50 read?
**A.** 12.6 µM (active)

**Q.** For `Cc1[nH]c2c(C)ccc(C)c2c1CC(=O)O`, which AC50 is on record?
**A.** 3.16 µM (active)

**Q.** How did the “activity, negative = inhibition” value turn out when `Cn1ncc2c(Nc3cccc(C(=O)O)c3)ncnc21` was run?
**A.** -28%

**Q.** `COC(=O)c1nn(-c2ccccc2)c(-c2ccccc2)c1C(=O)c1ccccc1` was tested. Which “activity, negative = inhibition” value did it give?
**A.** -20.1%

**Q.** How did the “activity, negative = inhibition” value turn out when `Cn1c(CCNC(=O)c2ccccc2Cl)n[nH]c1=S` was run?
**A.** -6.55%

**Q.** Which AC50 does the source give for `COc1ccc(NC(=O)CSc2ccc3c4c(cccc24)C(=O)c2ccccc2-3)cc1` here?
**A.** 1.58 µM (active)

**Q.** `O=C(O)c1cc2c(o1)CCC/C2=N\O` was tested. Which “activity, negative = inhibition” value did it give?
**A.** -4.91%

**Q.** Which “activity, negative = inhibition” value does the source give for `COC(=O)c1ccc(Cl)c(NC(=O)c2ccc(-c3ccccc3)cc2)c1` here?
**A.** -27%

**Q.** `c1c[nH]c(CN2CCOCC2)n1` was tested. Which activity, negative = inhibition did it give?
**A.** 6.41% [at 11.4 µM]

**Q.** How did the AC50 turn out when `O=S(=O)(c1cccc2c(I)cccc12)N1CCCNCC1` was run?
**A.** 10 µM (active)

**Q.** Which “activity, negative = inhibition” value does the source give for `CCC(=O)NC(NCC1CCCO1)C(Cl)(Cl)Cl` (stereo not given) here?
**A.** 9.29%

**Q.** How did the AC50 turn out when `Cc1cccc(CNc2ccnc(-c3ccccc3CN(C)C)n2)c1` was run?
**A.** 3.16 µM (active)

**Q.** With `COc1ccc2c3c([nH]c2c1)[C@H]1C[C@@H]2[C@@H](C[C@@H](O)[C@H](OC)[C@H]2C(=O)O)CN1CC3` as the molecule, how does the activity, negative = inhibition read?
**A.** -1.02% [at 11.4 µM]

**Q.** With `Cc1noc(C)c1C(=O)N1CCC2(CCCN(Cc3ccccc3)C2)CC1` as the molecule, how does the “activity, negative = inhibition” value read?
**A.** -10.7%

**Q.** `CC[C@]1(O)C[C@@H]2CN(CCc3c([nH]c4ccccc34)[C@](C(=O)OC)(c3cc4c(cc3OC)N(C=O)[C@H]3[C@@](O)(C(=O)OC)[C@H](C(=O)OC)[C@@]5(CC)C=CCN6CC[C@]43[C@H]65)C2)C1` was tested. Which “activity, negative = inhibition” value did it give?
**A.** -4.94%

**Q.** Which “activity, negative = inhibition” value does the source give for `CCC(C)NC(=O)CCS(=O)(=O)c1ccc(Br)s1` (stereo not given) here?
**A.** -4.87%

**Q.** With `CC(C)n1nnnc1SCC(=O)NCCc1ccccc1` as the molecule, how does the AC50 read?
**A.** 12.6 µM (active)

**Q.** How did the AC50 turn out when `O=C(COC(=O)c1cccnc1Cl)c1ccccc1` was run?
**A.** 11.2 µM (active)

**Q.** Which activity, negative = inhibition does the source give for `CO/N=C(/C)CCC(=O)OC[C@@H]1O[C@H](C#Cc2ccccc2)C=C[C@@H]1Oc1ccc(C)cc1` here?
**A.** -10.1% [at 11.4 µM]

**Q.** Which AC50 does the source give for `CSc1nncc(-c2ccc(F)c(F)c2)n1` here?
**A.** 3.55 µM (active)

**Q.** With `Cc1cccc(C(=O)NNC(=O)C(=O)NC(C)(C)C)c1` as the molecule, how does the “activity, negative = inhibition” value read?
**A.** -1.15%

**Q.** With `c1cc(NNc2cccc(-c3nn[nH]n3)c2)cc(-c2nn[nH]n2)c1` as the molecule, how does the “activity, negative = inhibition” value read?
**A.** -15.5% [at 2.29 µM]

**Q.** `COC(=O)Cn1nc(-c2ccccc2)n(-c2ccccc2)c1=S` was tested. Which AC50 did it give?
**A.** 15.8 µM (active)

**Q.** `O=C(OCC(=O)c1cccs1)c1cccc(C(=O)OCC(=O)c2cccs2)n1` was tested. Which AC50 did it give?
**A.** 15.8 µM (active)

**Q.** Which AC50 does the source give for `Cc1nc2cnc(Oc3ccccc3)nc2n(-c2ccccc2)c1=O` here?
**A.** 10 µM (active)
